# In PubChem BioAssay (NCI):
# About 83,000 compounds went through this panel and 20% of them were active in at least one assay; those are over-represented in the sample as a whole.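 Method: cells in 96-well plates; compound added at one concentration; 48 h incubation; percent growth measured; values under 10 scored active.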 A number with no mark means an inactive call. Calls of active or inactive are those of the source.
# What was measured:
# Assay in all cases: NCI-60 one-dose screen, 48 h (100 = growth as untreated, 0 = no growth, -100 = all killed)
# SK-MEL-2 melanoma = conditions: 10 µM unless noted
# EKVX NSCLC = conditions: 10 µM unless noted
# SN12C renal = conditions: 10 µM unless noted
# UO-31 renal = conditions: 10 µM unless noted
# TK-10 renal = conditions: 10 µM unless noted
# ACHN renal = conditions: 10 µM unless noted
# CAKI-1 renal = conditions: 10 µM unless noted
# A498 renal = conditions: 10 µM unless noted
# CCRF-CEM leukemia = conditions: 10 µM unless noted
# MOLT-4 leukemia = conditions: 10 µM unless noted
# SR leukemia = conditions: 10 µM unless noted
# RPMI-8226 leukemia = conditions: 10 µM unless noted
# OVCAR-8 ovarian = conditions: 10 µM unless noted
# OVCAR-5 ovarian = conditions: 10 µM unless noted
# OVCAR-4 ovarian = conditions: 10 µM
# SK-OV-3 ovarian = conditions: 10 µM unless noted
# IGROV1 ovarian = conditions: 10 µM unless noted
# OVCAR-3 ovarian = conditions: 10 µM unless noted
# HS 578T breast = conditions: 10 µM unless noted
# NCI/ADR-RES ovarian = conditions: 10 µM unless noted
SMILES,growth (SK-MEL-2 melanoma),growth (EKVX NSCLC),growth (SN12C renal),growth (UO-31 renal),growth (TK-10 renal),growth (ACHN renal),growth (CAKI-1 renal),growth (A498 renal),growth (CCRF-CEM leukemia),growth (MOLT-4 leukemia),growth (SR leukemia),growth (RPMI-8226 leukemia),growth (OVCAR-8 ovarian),growth (OVCAR-5 ovarian) [%],growth (OVCAR-4 ovarian),growth (SK-OV-3 ovarian),growth (IGROV1 ovarian) [%],growth (OVCAR-3 ovarian),growth (HS 578T breast),growth (NCI/ADR-RES ovarian)
Cc1cc(C)c(O)c(CNCCCCCCNCc2cc(C)cc(C)c2O)c1,-61.8% (active),47.9%,29.8%,-60.3% (active),-28% (active),-42.3% (active),26.2%,21.4%,-19.9% (active),-28.1% (active),-48.3% (active),-20.8% (active),-12.4% (active),13.9,46.1%,84.9%,36.4,22%,-44.9% (active),8.8% (active)
O=C1NC(=O)C(Cc2ccc(OCc3ccc(-c4cc(F)c(F)c(F)c4)cc3)cc2)S1 (configuration not stated),94.4%,80.9%,80.1%,64.5%,100%,83.9%,53.9%,95.5%,80.4%,76.8%,83.8%,69%,90.2%,93.4,68.7%,87.5%,69.3,88.3%,83.5%,82.1%
CCC(C)[C@H](NC(=O)NC(=O)NC(=O)CI)C(=O)OC (some centres not stated),86.1%,102%,89.3%,-21.3% (active),91.8%,57.3%,-59.6% (active),89.1%,-46.2% (active),-16.7% (active),-40.7% (active),61.9%,88.1%,94.3,63.6%,88.4%,80.7,-39.5% (active),84.9%,98.4%
COc1ccc(C=C2c3ccccc3-c3ccccc32)cc1,54.9%,66.8%,61.6%,54.3%,68.6%,58.4%,49%,15.7%,57.7%,52.3%,23.4%,68.2%,67.1%,92.4,80.2%,60.6%,58.3,18%,56.3%,20.2%
N#Cc1ccc(-c2ccc(COc3ccc(CC4SC(=O)NC4=O)cc3)cc2)cc1 (configuration not stated),56.9%,48%,74.4%,48.1%,85.9%,52.4%,48.1%,99.7%,61.5%,37.8%,45.1%,48.5%,58.3%,96.2,40.8%,69.9%,68.4,64.7%,72.5%,37.8%
COc1ccc2c(c1)c(-c1noc(-c3cn(C)c4ncc(F)cc34)n1)cn2C,94%,65%,52.7%,85.1%,86.2%,84.4%,76.6%,65.7%,99%,87.6%,83.8%,92.1%,63.7%,87.6,18.4%,79.1%,69.6,42%,91%,68.3%
CCOc1ccc(/C=C(\C#N)c2cc3ccccc3[nH]2)cc1,36.1%,72.5%,62.7%,69.5%,79.3%,81.8%,40.3%,56.9%,63.4%,31.2%,18.2%,79.7%,65.4%,76.5,82.5%,67.8%,56,41.9%,66.4%,26.1%
O=C(NCCO)c1cccnc1,81.8%,109%,100%,85.2%,81%,110%,98.3%,96.9%,81.4%,107%,103%,95.4%,102%,103,110%,97.4%,100,111%,92.1%,96.5%
COc1ccc2c(c1)C(C)Cc1c(Cl)ncnc1N2C (configuration not stated),-29.4% (active),12.4%,-0.561% (active),16.9%,13%,9.12% (active),2.36% (active),-39.3% (active),13.8%,1.59% (active),-2.06% (active),-2.61% (active),7% (active),41.5,7.09% (active),12.2%,23.7,2.22% (active),16.9%,2.03% (active)
CC(C)C1=NOC(=O)C1=Cc1cn(-c2ccccc2)nc1-c1cccc([N+](=O)[O-])c1,101%,99.3%,78.3%,74.3%,89.5%,99.2%,64.6%,76.3%,2.68% (active),3.44% (active),-20.9% (active),-26.8% (active),58%,106,103%,117%,70.4,89.3%,29.7%,97%
Cc1ccc2c(c1)/C(=N\N=C/c1cn(C(C)C)c3ccccc13)C(=O)N2,81.2%,61.9%,56.4%,57.8%,81.4%,55.4%,64.4%,86.1%,6.69% (active),-10% (active),-9.77% (active),0.866% (active),54.5%,70.2,37.7%,89.2%,48.1,-2.36% (active),73.9%,79%
COc1cc(NCc2ccccc2O)c2ncccc2c1,142%,82%,106%,75.8%,150%,97.2%,8.76% (active),72%,91.5%,88.3%,82.4%,46.9%,102%,69.6,82.3%,107%,90.4,97.2%,149%,71.9%
CCN(CC)c1cc(N)c(Cc2c(N)cc(N(CC)CC)cc2Cl)c(Cl)c1,41.6%,31.9%,21.8%,68.5%,82.1%,80.2%,65.7%,76.7%,51.5%,40.8%,34.8%,3.27% (active),37.3%,92.3,23.8%,49.8%,54.7,47.2%,56%,81.5%
COc1cc(OC)c(/C=C/C(=O)c2c(N)cc(OC)cc2OC)c(OC)c1,12.4%,49.3%,37%,43.7%,44.3%,36.6%,12.3%,-11.4% (active),12.3%,35.8%,29.2%,13.5%,19.9%,29.7,80.1%,5.56% (active),32.5,-45.5% (active),,-16.2% (active)
COc1ccc2nc3c(cc2c1)C(=O)CC(C(F)(F)F)C3 (configuration not stated),83.9%,55.9%,42.1%,46.6%,69.2%,49.2%,37.1%,-7.7% (active),9.88% (active),15.3%,16.4%,93.3%,40%,57.7,95.7%,56.8%,36.6,5.3% (active),,18.9%
CC(C)c1ccc(C(=O)Nc2sc3c(c2C#N)CCC(=O)C3)cc1,-20.1% (active),7.96% (active),4.66% (active),-97% (active),0.974% (active),-90.5% (active),-44.3% (active),24.6%,1.37% (active),0.0788% (active),-11.7% (active),-35.2% (active),13.7%,11.1,-78% (active),20.8%,18.4,-33.4% (active),,3.12% (active)
